Several values for one entry are separate records, joined by “and”; a condition that tells them apart may be missing. Identical values can stand only once. Records with an inconclusive call do not appear. More than one record can exist for a structure, and the calls need not agree. Activity calls are given as the source filed them. Unless noted, calls follow the shape of the dose curve; as a rule, active = well fitted curve in the direction sought with a large enough effect; inconclusive = small, poorly fitted or top-dose-only effect, or another doubt; inactive = no such curve, though single readings can be large; an effect the other way counts as inactive or inconclusive.
Legend:
[1] = Cell Viability - BJ (AID 421; calls by dose curve;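 also: potency is read from the fitted curve at half-maximal effect; cells exposed to compound for 40 hours at 37 °C before readout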); conditions: BJ fibroblast viability, qHTS
Method in brief: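 Cytotoxicity as drop in intracellular ATP (CellTiter-Glo, 20 min RT) after 40 hr compound exposure of BJ fibroblasts at 37 °C. Titrations scaled between DMSO and 100 uM tamoxifen, Hill-fitted for AC50.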

[2] = Cell Viability - Jurkat (AID 426;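 active = dose-dependent loss of cell ATP signal giving a full or clear fitted curve, ranked by lower potency value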;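 also: potency is read from the fitted curve at half-maximal effect; cells exposed to compound for 40 hours at 37 °C before ATP read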); conditions: qHTS
Method in brief: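 Cells of the human T-cell leukemia line Jurkat (E6-1) are seeded at 5000 per well, treated with compound across a concentration range for 40 hours at 37 °C, then lysed with CellTiter-Glo; luminescence reports ATP.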

[3] = Cell Viability - Hek293 (AID 427;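 active = compounds whose dose-response curve shows a full or clear partial loss of cell viability, called from curve shape rather than a numeric limit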;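 also: potency is read from the fitted curve at half-maximal effect; cells exposed to compound for 40 hours at 37 °C before reading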); conditions: qHTS
Method in brief: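 Luminescent ATP content (CellTiter-Glo, 20 min at room temperature) was measured after a 40 hr, 37 °C compound exposure of HEK293 cells. AC50 values came from Hill-equation fits of qHTS concentration-response data normalized to DMSO and 100 uM tamoxifen.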

[4] = Cell Viability - MRC5 (AID 434; calls by dose curve;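 also: potency is read from the fitted curve at half-maximal effect; potency reflects cytotoxicity seen as loss of intracellular ATP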); conditions: MRC5 lung fibroblast viability, qHTS
Method in brief: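 Decrease in intracellular ATP, quantified by luciferase light output, reflects compound toxicity toward MRC5 cells exposed for 40 hr in complete culture medium. Concentration-response curves, scaled between DMSO and 100 uM tamoxifen, gave AC50 values.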

[5] = Cell Viability - SK-N-SH (AID 435; calls by dose curve;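 also: potency is read from the fitted curve at half-maximal effect; compound exposure lasted 40 h at 37 °C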); conditions: SK-N-SH neuroblastoma cell viability qHTS
Method in brief: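 Luminescent ATP signal served as the viability read-out after 40 hours of compound treatment of human neuroblastoma SK-N-SH cells. Concentration-response data, scaled between DMSO and 100 uM tamoxifen, gave AC50 values by standard Hill modeling.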

[6] = target: Mitogen-activated protein kinase 10 (Mus musculus) (UniProt Q61831); test: JNK3 AlphaScreen Assay (AID 530; active = well fitted curve in either direction with a large enough effect, not every such curve was filed as active;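 also: kinase came from lysate of stimulated human HepG2 cells; signal reports phosphorylation of biotinylated GST-cJun 1-79 at Ser73 with 10 µM ATP; % is scaled to controls: 0 for no effect and ±100 for the full control effect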); conditions: JNK3 lysate, c-Jun phosphorylation; series mostly up to 57.1 µM
Method in brief: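 Phosphorylation of biotinylated GST-cJun(1-79) at Ser73 is measured by AlphaScreen proximity luminescence. Enzyme is JNK3 in HepG2 lysates activated with interleukin-1beta and tumor necrosis factor alpha; ATP is 10 uM final.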

[7] = Cell Viability - Renal Proximal Tubule (AID 545); conditions: renal proximal tubule cells viability; activity change, negative = cytotoxicity: at 91.7 µM (top of the series) unless noted; also: nearly all actives have a fitted effect of over 40% in size; also: potency is read from the fitted curve at half-maximal effect;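 as to activity change, negative = cytotoxicity: 0% = DMSO only and -100% = 100 µM tamoxifen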
Method in brief: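 Luminescent ATP signal (CellTiter-Glo) served as the viability read-out after 40 hr compound exposure of freshly isolated rat proximal tubule cells at 37 °C. Concentration-dependent ATP loss was fitted with the Hill equation to give AC50.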

[8] = Cellular Toxicity (caspase-3) HUV-EC-C (AID 656); conditions: HUV-EC-C cells, caspase-3 activation (apoptosis), vehicle = 0, 100 µM tamoxifen = 100%; series mostly up to 92.2 µM;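 also: 0% = DMSO basal and 100% = 100 µM tamoxifen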
Method in brief: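 qHTS; HUV-EC-C, 1000 cells/well; 5 hr settle, 16 hr cmpd, 37°C; Caspase-Glo 3/7, 20 min RT; luminescence. Norm: DMSO = 0%, tamoxifen 100 uM = 100%. Hill-fit AC50.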

[9] = Cellular Toxicity (caspase-3) N2a (AID 665); conditions: N2a cells, luminescence, normalized: DMSO 0%, 10 µM staurosporine 100%; series mostly up to 92.2 µM;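 also: compound exposure lasted 16 h at 37 °C before readout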
Method in brief: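 Caspase-3/7 activation, measured as increased luminescence from aminoluciferin release, is quantified in mouse N2a cells exposed to compounds for 16 h. Values are normalized to DMSO and 10 uM staurosporine, with AC50 derived by Hill modelling.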

[10] = Cellular Toxicity (caspase-3) Renal Proximal Tubule (AID 667); conditions: renal proximal tubule cells; at 91.7 µM (top of the series) unless noted;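 also: cells exposed to compound for 16 hours at 37 °C before detection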
Method in brief: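 AC50 derived by standard Hill fit of concentration-response data, normalized between DMSO basal and 10 uM staurosporine as 100% stimulation. Cells: primary rat kidney proximal tubule, 16 h treatment at 37 °C.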

[11] = MultiTox-Fluor Cytotoxicity Assay - LYMP1-003 - Live Cells (AID 962); conditions: LYMP1-003 lymphoblastoid cells, MultiTox-Fluor live-cell protease fluorescence; series mostly up to 92.2 µM; also: potency is read from the fitted curve at half-maximal effect
Method in brief: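 Acute cytotoxicity is scored as a drop in live-cell protease activity in human lymphoblastoid LYMP1-003 cells after 16 hr compound exposure at 37 C. AC50 values come from Hill-equation modelling of concentration-response data.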

[12] = Cell Viability - LYMP2-003 (AID 965); conditions: LYMP2-003 lymphoblastoid cell viability; series mostly up to 92.2 µM;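 also: cells exposed to compounds for 24 h before reading; nearly all actives have a fitted effect of over 50% in size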; also: potency is read from the fitted curve at half-maximal effect;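 as to activity change, negative = cytotoxicity: 0% = DMSO only and full effect = 92 µM tetraoctylammonium bromide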
Method in brief: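 Seed 2500 lymphoblastoid cells/well; incubate 5 hr, 37 C; add compounds; incubate 24 hr, 37 C; add CellTiter-Glo, 30 min RT; read luminescence. AC50 from Hill fit.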

[13] = Cell Viability - LYMP2-008 (AID 980); conditions: LYMP2-008 lymphoblastoid cell viability, qHTS; series mostly up to 92.2 µM; also: nearly all actives have a fitted effect of over 60% in size; also: potency is read from the fitted curve at half-maximal effect;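 as to activity change, negative = cytotoxicity: cells exposed to compound for 24 h at 37 °C; % is scaled to controls: 0 for no effect and ±100 for the full control effect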
Method in brief: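 Cells seeded at 2500/well and rested 5 hr at 37 C; compounds added over a concentration range and incubated 24 hr at 37 C; CellTiter-Glo added, 30 min at room temperature; luminescence read and AC50 fitted with Hill model.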

[14] = qHTS assay for environmental chemicals that activate the Aryl hydrocarbon Receptor (AhR) signaling pathway (AID 651777); conditions: 1A2-DRE human hepatoma cells, luciferase, 24 h; activation: hits give high values; also: nearly all actives have a fitted effect of over 15% in size; also: potency is read from the fitted curve at half-maximal effect; as to activation: % of control where 0% means no effect
Method in brief: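 Stable CYP1A2 promoter/DRE-luciferase human hepatoma line treated 24 hr; One-Glo luminescence, 30 min RT.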

[15] = target: Peroxisome proliferator-activated receptor alpha (Homo sapiens) (UniProt Q07869); test: qHTS assay for small molecule agonists of the peroxisome proliferator-activated receptor alpha (PPARalpha) signaling pathway (AID 651778); conditions: PathHunter PPARalpha complementation, chemiluminescence, 6 h; max response: hits give high values; also: % of control where 0% means no effect
Chain of Peroxisome proliferator-activated receptor alpha (Homo sapiens) (Q07869 whole entry, looked up): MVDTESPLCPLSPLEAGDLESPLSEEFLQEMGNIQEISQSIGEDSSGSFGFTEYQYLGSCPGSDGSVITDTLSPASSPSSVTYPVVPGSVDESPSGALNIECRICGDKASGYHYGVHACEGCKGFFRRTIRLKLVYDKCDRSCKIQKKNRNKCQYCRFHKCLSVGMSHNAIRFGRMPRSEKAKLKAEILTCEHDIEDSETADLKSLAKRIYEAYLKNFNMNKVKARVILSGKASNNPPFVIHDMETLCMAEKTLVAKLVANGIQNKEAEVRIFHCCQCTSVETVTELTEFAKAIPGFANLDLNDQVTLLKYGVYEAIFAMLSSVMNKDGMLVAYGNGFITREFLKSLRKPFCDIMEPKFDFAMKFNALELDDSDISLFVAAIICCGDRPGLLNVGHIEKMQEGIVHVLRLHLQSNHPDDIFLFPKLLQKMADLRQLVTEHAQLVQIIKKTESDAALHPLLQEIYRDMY
Method in brief: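 Cells plated at 2,000/well and held overnight at 37 C, 5% CO2, then compound added by pin tool for 6 hr; after PathHunter detection reagent and 60 min at room temperature, chemiluminescence from enzyme complementation was read.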

[16] = qHTS assay for small molecule agonists of the antioxidant response element (ARE) signaling pathway measured by Nrf2-dependant transcriptional activity - cell viability counter screen (AID 720653; active = well fitted curve in the direction sought with a large enough effect in the repeat runs; an effect the other way counts as inactive or inconclusive; also: potency is read from the fitted curve at half-maximal effect; as to max response: % is scaled to controls: 0 for no effect and ±100 for the full control effect); conditions: ARE-bla HepG2 viability, CellTiter-Glo ATP luminescence, 16 h; max response: hits give low values
Method in brief: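 ARE-bla HepG2 cells (2,000/well) rested 5 hrs at 37C/5% CO2, then exposed to compounds in DMSO for 16 hrs. Viability was read in the same wells as intracellular ATP by luminescence, 30 min at room temperature after reagent addition.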

[17] = target: Glucocorticoid receptor (Homo sapiens) (UniProt P04150); test: GR-GFP Redistribution (AID 450;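 active = compounds whose dose series gives a full or clear partial fitted curve of increased nuclear translocation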; also: potency is read from the fitted curve at half-maximal effect); conditions: U2OS GR-GFP nuclear translocation, laser cytometry, 2 h
Chain of Glucocorticoid receptor (Homo sapiens) (P04150 whole entry, looked up): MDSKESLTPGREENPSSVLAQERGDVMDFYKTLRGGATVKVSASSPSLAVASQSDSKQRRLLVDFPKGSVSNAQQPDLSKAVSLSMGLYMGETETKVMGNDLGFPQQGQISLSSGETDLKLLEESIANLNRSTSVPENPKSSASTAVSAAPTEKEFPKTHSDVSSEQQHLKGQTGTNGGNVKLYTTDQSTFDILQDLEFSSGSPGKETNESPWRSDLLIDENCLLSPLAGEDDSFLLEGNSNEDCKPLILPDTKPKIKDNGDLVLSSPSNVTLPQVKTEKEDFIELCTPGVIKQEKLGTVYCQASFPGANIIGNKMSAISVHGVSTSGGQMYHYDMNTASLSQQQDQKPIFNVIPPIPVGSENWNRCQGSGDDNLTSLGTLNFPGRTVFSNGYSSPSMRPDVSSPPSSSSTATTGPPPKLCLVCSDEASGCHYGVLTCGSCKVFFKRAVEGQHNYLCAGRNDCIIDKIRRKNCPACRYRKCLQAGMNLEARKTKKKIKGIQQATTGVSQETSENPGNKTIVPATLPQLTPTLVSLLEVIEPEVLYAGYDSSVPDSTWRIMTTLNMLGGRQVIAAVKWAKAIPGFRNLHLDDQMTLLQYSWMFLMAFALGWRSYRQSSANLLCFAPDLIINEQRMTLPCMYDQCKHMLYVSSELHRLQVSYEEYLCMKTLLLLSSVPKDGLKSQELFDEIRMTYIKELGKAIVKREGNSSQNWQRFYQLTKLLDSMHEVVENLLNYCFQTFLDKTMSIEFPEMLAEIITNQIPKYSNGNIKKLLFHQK

[18] = target: Alpha-galactosidase (Coffea arabica) (UniProt Q42656); test: Counterscreen for Glucocerebrosidase Inhibitors: qHTS Assay for Coffee Bean alpha-Galactosidase at pH 4.5 (AID 957); conditions: purified coffee bean alpha-galactosidase, fluorogenic substrate; series mostly up to 76.9 µM;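 also: plate controls were enzyme alone for no effect and no enzyme for full effect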
Chain of Alpha-galactosidase (Coffea arabica) (Q42656 whole entry, looked up): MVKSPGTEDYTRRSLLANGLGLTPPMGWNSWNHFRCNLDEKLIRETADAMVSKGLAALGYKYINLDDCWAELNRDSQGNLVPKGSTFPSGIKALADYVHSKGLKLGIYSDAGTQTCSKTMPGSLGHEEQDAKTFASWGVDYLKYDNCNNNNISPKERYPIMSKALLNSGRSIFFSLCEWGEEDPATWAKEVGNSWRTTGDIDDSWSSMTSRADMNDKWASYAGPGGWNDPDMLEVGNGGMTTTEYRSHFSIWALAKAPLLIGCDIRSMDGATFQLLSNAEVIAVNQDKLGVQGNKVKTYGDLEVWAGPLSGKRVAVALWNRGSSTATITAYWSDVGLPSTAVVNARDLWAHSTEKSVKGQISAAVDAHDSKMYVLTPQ
Method in brief: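 Enzyme is added first (2 nM final), then compounds titrated from 0.7 nM to 77 uM, then 80 uM 4-methylumbelliferyl alpha-D-galactopyranoside; after 20 min at room temperature a pH 10 NaOH/glycine stop precedes fluorescence reading at 365/440 nm.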

[19] = target: Alpha-galactosidase (Coffea arabica) (UniProt Q42656); test: Counterscreen for Glucocerebrosidase Inhibitors: qHTS Assay for Coffee Bean alpha-Galactosidase at pH 5.9 (AID 998); conditions: coffee bean alpha-galactosidase enzyme assay; series mostly up to 76.9 µM;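 also: plate controls were uninhibited enzyme for no effect and no-enzyme basal signal for full effect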
Method in brief: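 In 50 mM citric acid pH 5.9 with 0.005% Tween-20, coffee bean enzyme hydrolyses 80 uM 4-MU alpha-D-galactopyranoside over 20 min at RT. Activity is normalized to controls; AC50 comes from Hill-modelled concentration-response data.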

O=C(O)C1C(C(=O)O)C2(Cl)C(Cl)=C(Cl)C1(Cl)C2(Cl)Cl (stereo not drawn)
inactive: Potency [1] > 92 µM | Potency [2] > 92 µM | Potency [3] > 92 µM | Potency [4] > 92 µM | Potency [5] > 92 µM | outcome [6] | Potency [7] | outcome [8] | outcome [9] | caspase-3 activation [10] -21% [at 91.7 µM, primary cells freshly taken from rat, solvent-only wells 0%, staurosporine 100%] | Potency [11] | Potency [12] | Potency [13] | activation [14] 0.623% | max response [15] 10.1% | max response [16] 5.57%

O=C(CCl)c1ccccc1
active: Potency [1] 39.2 µM | Potency [2] 9.5 µM | Potency [5] 15.4 µM | Potency [11] 39.8 µM | Potency [12] 10 µM | Potency [13] 12.6 µM
inactive: outcome [8] | outcome [9] | caspase-3 activation [10] -4.24% | activation [14] -0.199% and 2.38% | max response [15] -2.05% and -1.03% | max response [16] -32.5% and -9.07%

CC(C)CC(C)Nc1ccc(Nc2ccccc2)cc1 (stereo not drawn)
inactive: Potency [1] > 92 µM | outcome [8] | outcome [9] | activation [14] 10.8% | max response [15] -7.88% | max response [16] -3.35%
active: Potency [2] 64.1 µM | activity change, negative = cytotoxicity [7] -106% | Potency [11] 50.1 µM | Potency [12] 39.8 µM | Potency [13] 39.8 µM

Cn1c(O)c(C(=O)c2ccccc2Cl)c(=O)n(C)c1=O
inactive: Potency [17] > 20.6 µM

C[C@@H]1CC[C@@]2(OC1)O[C@H]1[C@@H](O)[C@H]3[C@@H]4CC[C@H]5C[C@@H](O[C@@H]6O[C@H](CO)[C@H](O[C@@H]7O[C@H](CO)[C@@H](O)[C@H](O[C@@H]8OC[C@@H](O)[C@H](O)[C@H]8O)[C@H]7O[C@@H]7O[C@H](CO)[C@@H](O)[C@H](O[C@@H]8O[C@H](CO)[C@@H](O)[C@H](O)[C@H]8O)[C@H]7O)[C@H](O)[C@H]6O)[C@H](O)C[C@]5(C)[C@H]4CC[C@]3(C)[C@H]1[C@@H]2C
active: Potency [1] 19.9 µM | Potency [2] 0.573 µM | Potency [3] 27.5 µM | Potency [4] 24.4 µM | Potency [5] 28.5 µM | Potency [7] 7.94 µM | Potency [11] 10 µM | Potency [12] 20 µM | Potency [13] 20 µM | Potency [16] 17.8 µM
inactive: outcome [6] | outcome [8] | outcome [9] | caspase-3 activation [10] -2.38% | activation [14] -9.71% | max response [15] -5.72%

C[C@@H]1O[C@@H](O[C@H]2C[C@@H](O)[C@]3(CO)[C@@H]4[C@@H](O)C[C@]5(C)[C@H](C6=CC(=O)OC6)CC[C@@]5(O)[C@H]4CC[C@@]3(O)C2)[C@H](O)[C@H](O)[C@@H]1O
inactive: outcome [6] | outcome [18] | outcome [19]

COCC(C)OC(=O)c1c(N)n(Cc2ccco2)c2nc3ccccc3nc12 (stereo not drawn)
inactive: Potency [17] > 20.6 µM

[CH3][Hg][Cl]
active: Potency [1] 26.7 µM | Potency [2] 1.49 µM | Potency [3] 33.3 µM | Potency [4] 25.3 µM | Potency [5] 17.4 µM | activity change, negative = cytotoxicity [7] -104% | Potency [11] 20 µM | Potency [12] 5.01 µM | Potency [13] 5.01 µM | Potency [16] 25.1 µM
inactive: outcome [6] | outcome [8] | outcome [9] | caspase-3 activation [10] -5.2% | activation [14] 1.1% | max response [15] -12.7%

Nc1ccccc1C(=O)OCCc1ccccc1
inactive: Potency [1] > 92 µM | Potency [2] > 92 µM | Potency [3] > 92 µM | Potency [4] > 92 µM | Potency [5] > 92 µM | outcome [8] | outcome [9] | caspase-3 activation [10] -20.4% | Potency [11] | Potency [12] | Potency [13] | max response [16] 0.51%
active: Potency [14] 44.7 µM

CCCC[C@@H]1C[C@H]1C(NP(=O)(c1ccccc1)c1ccccc1)c1ccc(Cl)cc1 (stereo partly drawn)
inactive: outcome [6]

O=C1C2(Cl)C3(Cl)C4(Cl)C(Cl)(Cl)C5(Cl)C3(Cl)C1(Cl)C5(Cl)C24Cl (stereo not drawn)
inactive: outcome [6] | outcome [8] | outcome [9] | caspase-3 activation [10] -3.9% | activation [14] 0.0088% and 4.7% | max response [15] 6.14% and 11.6% and 6.69% | max response [16] 5.47%
active: Potency [1] 26.8 µM and 61.3 µM | Potency [2] 32.8 µM and 53.4 µM | Potency [3] 30.2 µM and 47.2 µM | Potency [4] 39.7 µM and 48.6 µM | Potency [5] 33.3 µM and 51.3 µM | Potency [7] 31.6 µM | activity change, negative = cytotoxicity [7] -88.2% | Potency [11] 39.8 µM and 50.1 µM | Potency [12] 39.8 µM | Potency [13] 50.1 µM | Potency [16] 50.1 µM

From PubChem BioAssay (NCATS)
